For twelve molecules, composite z-score results are on record in PubChem BioAssay.

In the first assay the target is Carbonic anhydrase 2 (Homo sapiens) (UniProt P00918). Kind of assay: compounds binding carbonic anhydrase 2 – biochemical, small-molecule microarray, Alexa647-labelled CAII, profiling panel (AID 1122). The conditions noted are these: CAII-A647 binding fluorescence, higher = more signal.
`CCN1C(=O)[C@H]2[C@H]3[C@H](O)[C@H](O)CC(=NO[C@@H]4O[C@H](CO)[C@@H](O)[C@H](O)[C@H]4O)[C@@H]3CC[C@H]2C1=O` displayed a composite z-score of -0.12. `COCC1=C2[C@@H](CCc3ccccc3)OB(O)C[C@@H]2n2c(=O)n(-c3ccccc3)c(=O)n2C1` returned a composite z-score of 0.0995.

For `CN1C(=O)C2C=CC(C(O)c3ccc(Br)cc3)N(N(c3ccccc3)c3ccccc3)C2C1=O` (configuration not stated), the composite z-score was found to be 0.106. Still for that read-out and setting: as for `CC(CCN1CCCCc2nc(C)c(C)cc21)=NOC(C)CN1CCCCc2nc(C)c(C)cc21` (configuration not stated), the figure is 0.503.

Test system in another assay: not listed separately
The assay can be described thus: COS7 lysate on small-molecule microarray, probe aHis, 635 nm (AID 1123).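 Note: z-score combines 667nm fluorescence intensity with signal-to-noise per printed compound spot.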 The conditions noted are these: COS7 cell lysate, fluorescence, higher = more signal.
The molecule `CO[C@@H]1COC(=O)[C@@H]2CCCN2C(=O)[C@@H](C)COC(=O)[C@H](COCc2ccccc2)NC(=O)CC=C[C@H]1C` yielded a composite z-score of 1.35. The same measure, in the same setting: next, `C#CCCCON=C1C[C@@H](O)[C@@H](O)[C@@H]2[C@@H]3C(=O)N([C@@H](C)c4ccccc4)C(=O)[C@@H]3CC[C@H]12`: -0.0684; `COCCCNC(=O)[C@@]1(C)c2ccccc2C(=O)N(Cc2ccc(OC(F)(F)F)cc2)[C@H]1c1ccc(CO)cc1`: 0.125; `C=COC[C@H]1CN2[C@@H](CC[C@@H](C)[C@@H]2c2ccc(Br)cc2)C(=O)O1`: 0.807. On the same count and under the same terms, as for `CC(CCN1CCCCc2nc(C)c(C)cc21)=NOC(C)CN1CCCc2nc(C)c(C)cc21` (configuration not stated), the figure is 1.79. `CC(C)=NOCc1ccc(-c2cc(-c3ccccc3)no2)cc1` registered a composite z-score of -0.676. On the same count and under the same terms, next, `CCc1cc2c(nc1CC)CCN(CCC(C)=NOC[C@@H](O)[C@H]1O[C@@H]3OC(C)(C)O[C@@H]3[C@H]1O)C2`: 0.421; `COc1cccc([C@H]2Oc3ccc(OC)cc3C(=NO[C@H](C)c3cn([C@@H]4COC[C@H]4O)nn3)[C@@H]2O)c1`: -0.162.
